Assay results taken from PubChem BioAssay (EPA / NIEHS).
The source made the active and inactive calls. How the source made its calls: active means hit-call score of the fitted dose curve at least 0.9, where 1 is the maximum; inactive means score below 0.9.

Test: ATG_TA_CIS: Attagene CIS-FACTORIAL HepG2 Assay for human TA Basal Promoter (AID 2282964)
Settings: HepG2 Attagene CIS-factorial TA basal promoter reporter; actives raise or lower the signal
Method in brief: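 Fluorescence from labelled RT-PCR reporter fragments, separated by capillary electrophoresis, gives the signal. Cells: HepG2 transiently carrying multiple reporter units, 24 h chemical dosing. Gain or loss relative to DMSO.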

Row | SMILES | outcome | AC50
1 | Cn1cc(-c2ccccc2)c(=O)c(-c2cccc(C(F)(F)F)c2)c1 | inactive | 
2 | O=C(N[C@H](c1ccccc1)[C@@H]1CN2CCC1CC2)c1c(Cl)ccc(C(F)(F)F)c1Cl | inactive | 
3 | N#CC(Br)Br | inactive | 
4 | COC(=O)c1ccccc1N | inactive | 
5 | CN(C)c1ccc(C(=O)c2ccc(N(C)C)cc2)cc1 | inactive | 
6 | ClCCOCCCl | inactive | 
7 | CC(C)(C)OOC(=O)c1ccccc1 | inactive | 
8 | CCN(CC)N=O | inactive | 
9 | Nc1ccc(Oc2ccc(N)cc2)cc1 | inactive | 
10 | Nc1cc(Cl)cc(C(=O)O)c1Cl | inactive | 
11 | CN(C)C(=O)Nc1ccc(Cl)cc1 | inactive | 
12 | c1ccc(C2CO2)cc1 (centres undefined) | inactive | 
13 | CCC12COCN1COC2 | inactive | 
14 | CC(C)(O)c1cnn2c(-c3ccc(F)c(-c4c(F)cccc4C#N)c3)cnc2n1 |  | 13.1 µM (active)
15 | Clc1ccc(C(c2ccc(Cl)cc2)C(Cl)(Cl)Cl)cc1 | inactive | 
16 | CCN(CC)CCO | inactive | 
17 | CC(C)(C)C(O)(CCc1ccc(Cl)cc1)Cn1cncn1 (centres undefined) | inactive | 
18 | CCCCCCCCCCCCCN1CC(C)OC(C)C1 (centres undefined) | inactive | 
19 | ClC1=C(Cl)C2(Cl)C3C(Cl)C=CC3C1(Cl)C2(Cl)Cl (centres undefined) | inactive | 
20 | C[N+](C)(C)CC1CO1 (centres undefined) | inactive | 
21 | CO[C@@H]1[C@H](OC(=O)NC(=O)CCl)CC[C@]2(CO2)[C@H]1[C@@]1(C)O[C@@H]1CC=C(C)C | inactive | 
22 | CCCCOC(=O)c1ccccc1C(=O)OCc1ccccc1 | inactive | 
23 | O=C(Nc1ccccc1)c1ccccc1I | inactive | 
24 | Oc1ccccc1Cl | inactive | 
25 | Clc1ccccc1Cl | inactive | 
26 | Clc1ccc(Cl)c(Cl)c1 | inactive | 
27 | CNC(=O)Oc1cccc2c1OC(C)(C)C2 | inactive | 
28 | N#CC(Br)(Br)C(N)=O | inactive | 

Test: ATG_TCF_b_cat_CIS: Attagene CIS-FACTORIAL HepG2 Assay for human T-Cell-Factor with beta-catenin (TCF/b-cat) (AID 2282965)
Settings: HepG2 TCF/beta-catenin cis-reporter transcription, actives raise or lower the signal
Method in brief: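 Measured: reporter mRNA in HepG2 transiently transfected with cis-promoter reporter units, 24 h after chemical addition. Fitting was bidirectional, DMSO as negative control.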

Row | SMILES | AC50 | outcome
29 | Cn1cc(-c2ccccc2)c(=O)c(-c2cccc(C(F)(F)F)c2)c1 | 100 µM (active) | 
30 | O=C(N[C@H](c1ccccc1)[C@@H]1CN2CCC1CC2)c1c(Cl)ccc(C(F)(F)F)c1Cl |  | inactive
31 | N#CC(Br)Br |  | inactive
32 | COC(=O)c1ccccc1N |  | inactive
33 | CN(C)c1ccc(C(=O)c2ccc(N(C)C)cc2)cc1 |  | inactive
34 | ClCCOCCCl |  | inactive
35 | CC(C)(C)OOC(=O)c1ccccc1 |  | inactive
36 | CCN(CC)N=O |  | inactive
37 | Nc1ccc(Oc2ccc(N)cc2)cc1 |  | inactive
38 | Nc1cc(Cl)cc(C(=O)O)c1Cl |  | inactive
39 | CN(C)C(=O)Nc1ccc(Cl)cc1 |  | inactive
40 | c1ccc(C2CO2)cc1 (centres undefined) |  | inactive
41 | CCC12COCN1COC2 |  | inactive
42 | CC(C)(O)c1cnn2c(-c3ccc(F)c(-c4c(F)cccc4C#N)c3)cnc2n1 | 8.97 µM (active) | 
43 | Clc1ccc(C(c2ccc(Cl)cc2)C(Cl)(Cl)Cl)cc1 |  | inactive
44 | CCN(CC)CCO |  | inactive
45 | CC(C)(C)C(O)(CCc1ccc(Cl)cc1)Cn1cncn1 (centres undefined) |  | inactive
46 | CCCCCCCCCCCCCN1CC(C)OC(C)C1 (centres undefined) |  | inactive
47 | ClC1=C(Cl)C2(Cl)C3C(Cl)C=CC3C1(Cl)C2(Cl)Cl (centres undefined) |  | inactive
48 | C[N+](C)(C)CC1CO1 (centres undefined) |  | inactive
49 | CO[C@@H]1[C@H](OC(=O)NC(=O)CCl)CC[C@]2(CO2)[C@H]1[C@@]1(C)O[C@@H]1CC=C(C)C | 39.5 µM (active) | 
50 | CCCCOC(=O)c1ccccc1C(=O)OCc1ccccc1 |  | inactive
51 | O=C(Nc1ccccc1)c1ccccc1I |  | inactive
52 | Oc1ccccc1Cl |  | inactive
53 | Clc1ccccc1Cl |  | inactive
54 | Clc1ccc(Cl)c(Cl)c1 |  | inactive
55 | CNC(=O)Oc1cccc2c1OC(C)(C)C2 |  | inactive
56 | N#CC(Br)(Br)C(N)=O | 165 µM (active) | 

Test: ATG_TAL_CIS: Attagene CIS-FACTORIAL HepG2 Assay for human TAL Basal Promoter (AID 2282966);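 further: background control endpoint measuring basal TAL promoter reporter mRNA not a specific factor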
Settings: HepG2 Attagene cis-factorial TAL promoter reporter; actives raise or lower the signal
Method in brief: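 Readout: reporter mRNA, fluorescence by CE. System: HepG2, transient multi-reporter transfection, endogenous TF activity. Exposure: 24 h. Analysis: bidirectional, DMSO-normalized; background control.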

Row | SMILES | outcome
57 | Cn1cc(-c2ccccc2)c(=O)c(-c2cccc(C(F)(F)F)c2)c1 | inactive
58 | O=C(N[C@H](c1ccccc1)[C@@H]1CN2CCC1CC2)c1c(Cl)ccc(C(F)(F)F)c1Cl | inactive
59 | N#CC(Br)Br | inactive
60 | COC(=O)c1ccccc1N | inactive
61 | CN(C)c1ccc(C(=O)c2ccc(N(C)C)cc2)cc1 | inactive
62 | ClCCOCCCl | inactive
63 | CC(C)(C)OOC(=O)c1ccccc1 | inactive
64 | CCN(CC)N=O | inactive
65 | Nc1ccc(Oc2ccc(N)cc2)cc1 | inactive
66 | Nc1cc(Cl)cc(C(=O)O)c1Cl | inactive
67 | CN(C)C(=O)Nc1ccc(Cl)cc1 | inactive
68 | c1ccc(C2CO2)cc1 (centres undefined) | inactive
69 | CCC12COCN1COC2 | inactive
70 | CC(C)(O)c1cnn2c(-c3ccc(F)c(-c4c(F)cccc4C#N)c3)cnc2n1 | inactive
71 | Clc1ccc(C(c2ccc(Cl)cc2)C(Cl)(Cl)Cl)cc1 | inactive
72 | CCN(CC)CCO | inactive
73 | CC(C)(C)C(O)(CCc1ccc(Cl)cc1)Cn1cncn1 (centres undefined) | inactive
74 | CCCCCCCCCCCCCN1CC(C)OC(C)C1 (centres undefined) | inactive
75 | ClC1=C(Cl)C2(Cl)C3C(Cl)C=CC3C1(Cl)C2(Cl)Cl (centres undefined) | inactive
76 | C[N+](C)(C)CC1CO1 (centres undefined) | inactive
77 | CO[C@@H]1[C@H](OC(=O)NC(=O)CCl)CC[C@]2(CO2)[C@H]1[C@@]1(C)O[C@@H]1CC=C(C)C | inactive
78 | CCCCOC(=O)c1ccccc1C(=O)OCc1ccccc1 | inactive
79 | O=C(Nc1ccccc1)c1ccccc1I | inactive
80 | Oc1ccccc1Cl | inactive
81 | Clc1ccccc1Cl | inactive
82 | Clc1ccc(Cl)c(Cl)c1 | inactive
83 | CNC(=O)Oc1cccc2c1OC(C)(C)C2 | inactive
84 | N#CC(Br)(Br)C(N)=O | inactive
